Data on 40 compounds can be found in PubChem BioAssay (Tox21).

Inconclusive results are not listed. Values without a mark were called inactive. Calls come from the whole dose curve; as a rule, active = well fitted inhibition curve with a large enough effect in the signal ratio in the repeat runs (not every such curve was filed as active); inconclusive = weak or mixed curves, or effect the other way; inactive = no such curve, though single readings can be large or run the other way; the % refers to the signal ratio.
% is set by controls: 0 for no effect and ±100 for the full control effect.

Bile acid receptor (Homo sapiens), sequence (Q96RI1 whole entry, looked up): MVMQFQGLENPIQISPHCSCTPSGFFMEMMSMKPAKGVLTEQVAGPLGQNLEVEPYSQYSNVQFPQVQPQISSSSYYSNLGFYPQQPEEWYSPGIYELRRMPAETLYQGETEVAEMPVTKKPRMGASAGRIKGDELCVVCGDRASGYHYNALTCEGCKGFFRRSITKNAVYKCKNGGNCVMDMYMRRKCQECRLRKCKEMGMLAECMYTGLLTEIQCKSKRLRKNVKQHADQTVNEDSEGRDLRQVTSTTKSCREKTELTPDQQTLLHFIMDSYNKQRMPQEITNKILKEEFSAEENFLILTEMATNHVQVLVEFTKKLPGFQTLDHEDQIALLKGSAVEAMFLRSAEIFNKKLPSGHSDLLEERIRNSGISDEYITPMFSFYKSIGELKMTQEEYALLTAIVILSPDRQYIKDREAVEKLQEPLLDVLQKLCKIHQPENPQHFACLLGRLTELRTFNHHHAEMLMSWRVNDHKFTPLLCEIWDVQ

This assay deals with Bile acid receptor (Homo sapiens) (UniProt Q96RI1). The assay can be described thus: qHTS assay to identify small molecule antagonists of the farnesoid-X-receptor (FXR) signaling pathway (AID 743217). To be noted: HEK293T FXR-UAS-bla, beta-lactamase ratio, CDCA-stimulated, 16 h; series mostly up to 62.6 µM; activity change, negative = inhibition: at the top concentration. From the text:
U.S. Tox21 Program National Center for Advancing Translational Sciences [NCATS] NIH Chemical Genomics Center [NCGC] U.S. Environmental Protection Agency [EPA] National Institutes of Environmental Health Sciences [NIEHS] National Toxicology Program [NTP] U.S. Food and Drug Administration [FDA] Tox21 Assay Overview: The farnesoid-X-receptor (FXR), a nuclear hormone receptor, is highly expressed in liver, intestine, kidney and adrenal cortex. Natural ligands of FXR are the bile acids (Cholic acid, Chenodeoxy cholic acid etc). FXR is an important regulator of diverse metabolic pathways, including the bile acid homeostasis, lipid and glucose metabolisms. FXR regulates the expression of target genes by binding either as a monomer or as a heterodimer with the retinoid X receptor (RXR). Numerous studies have reported that FXR exerts protective function during cholestasis, diabetes, liver regeneration, and cancer. To identify compounds that inhibit FXR signaling, GeneBLAzer FXR-UAS-bla HEK 293T cell line (Invitrogen, Carlsbad, CA) containing a beta-lactamase reporter gene under the control of a UAS response element was used to screen the Tox21 10K compound library.
Tox21 Assay Protocol Summary: FXR-bla cells were dispensed at 5000 cells/5uL/well in 1536-well black wall/clear bottom plates using a Multidrop Combi (Thermo Fisher Scientific, Waltham, MA) dispenser. After the assay plates were incubated at 37C and 5% CO2 for 5 h, 23 nL of compounds dissolved in DMSO, positive controls or DMSO only was transferred to the assay plate by a Pintool station (Kalypsys, San Diego, CA), followed by addition of 1 uL Chenodeoxycholic acid (50 uM, final concentration in the wells). The assay plates were incubated at 37C for 16 h. After 1 uL of LiveBLAzerTM B/G FRET substrate was added using a Bioraptr Flying Reagent Dispenser (FRD) workstation (Beckman Coulter, Indianapolis, IN), the plates were incubated at room temperature for 2 h, and fluorescence intensity was measured by an Envision plate reader (PerkinElmer, Shelton, CT).
(In qHTS, concentration-response curves come from the screen itself.)
Take `OCC(CO)(CO)COCC(CO)(CO)CO`: the “activity change, negative = inhibition” value was 2.93%.
Turning to `CN(C)CCn1nnnc1SCC1=C(C(=O)O)N2C(=O)[C@@H](NC(=O)Cc3csc(N)n3)[C@H]2SC1`, the “activity change, negative = inhibition” value was 8.32%.
Turning to `O=[N+]([O-])c1ccc(Oc2ccc([N+](=O)[O-])cc2)cc1`, the “activity change, negative = inhibition” value was 4.53% [at 81.1 µM].
To `OCCN1C[C@H](O)[C@@H](O)[C@H](O)[C@H]1CO` belongs 0.353%; to `Nc1ccc2cc(S(=O)(=O)O)ccc2c1`, 0.42%.
As to `CC(C)(C)C(=O)/C=C/c1ccc(Cl)cc1`, the “activity change, negative = inhibition” value is 0.38%.
Take `CCCC(C)C(=O)O` (stereo not given): the “activity change, negative = inhibition” value was 4.46%.
Consider `Nc1ccn(C2CO[C@H](CO)O2)c(=O)n1` (stereo not given in full), for which the “activity change, negative = inhibition” value is 0.777%.
Regarding `CCCCCCCCCCCl`, the “activity change, negative = inhibition” value is 0.253% [at 81.1 µM].
For `O=C(O)CCNC(=O)c1ccc(N=Nc2ccc(O)c(C(=O)O)c2)cc1`, the “activity change, negative = inhibition” value is 7.29%.
As to `C=CCSCC1Nc2cc(Cl)c(S(N)(=O)=O)cc2S(=O)(=O)N1` (stereo not given), the “activity change, negative = inhibition” value is 5.84%.
Take `CCOC(=O)[C@H](CCc1ccccc1)N[C@@H](C)C(=O)N1CCC[C@H]1C(=O)O`: the “activity change, negative = inhibition” value is -4.64%.
To `CC(C)CCOC(=O)CC(C)C` belongs -2.36%; to `CCn1c(=O)c2c(nc(/C=C/c3ccc(OC)c(OC)c3)n2C)n(CC)c1=O`, -2.69%; to `C=C(C)C(=O)NCCC[N+](C)(C)C`, 7.55%.
On to `O=C1CC2(CCCC2)CC(=O)N1`, for which the “activity change, negative = inhibition” value was -0.605%.
On to `CCCCCCOC(=O)c1ccccc1O`, for which the “activity change, negative = inhibition” value is 4.54%.
Consider `C=CC(=O)N1CCOCC1`, for which the “activity change, negative = inhibition” value is 3.17%.
Take `CCCC(C)CO` (stereo not given): the “activity change, negative = inhibition” value is 0.665%.
To `CCCCCCCCCCCCI` belongs 0.953% [at 81.1 µM].
As to `O=C(O)/C=C/c1ccc(Cn2ccnc2)cc1`, the “activity change, negative = inhibition” value was 4.81%.
To `Nc1cc(N)cc(C(=O)O)c1` belongs 1.46%; to `COc1cc(CCC(C)=O)ccc1O`, 1.34%; to `CC(C)COC(=O)C(C)C`, -2.06%.
`CCC(C(=O)NC(N)=O)c1ccccc1` (stereo not given): the “activity change, negative = inhibition” value was 1.03%.
Take `Cc1c(C)n(CCN(C)C)c2ccc(C(=O)OCCN(C)C)cc12`: the “activity change, negative = inhibition” value is 0.436%.
To `COC(=O)C1=C(C)NC(C)=C(C(=O)OCC(C)=O)C1c1ccccc1[N+](=O)[O-]` (stereo not given) belongs 3.71%; to `O=C(O)c1ccccc1-c1ccc(C(F)(F)F)cc1`, 6.77%.
For `O=C(O)c1ccccc1S`, the “activity change, negative = inhibition” value was 8.75%.
In the case of `C1=C\CC/C=C\CC/C=C\CC/1`, the “activity change, negative = inhibition” value was 8.96%.
Consider `COC(C(=O)O)c1ccccc1` (stereo not given), for which the “activity change, negative = inhibition” value was 5.47%.
`CC(C)[C@H](N)C(=O)OCCOCn1cnc2c(=O)[nH]c(N)nc21`: the “activity change, negative = inhibition” value was -4.22%.
For the compound `NC(=O)c1c(Cl)cccc1Cl`, the “activity change, negative = inhibition” value is 3.3%.
To `Nc1[nH]c(=O)ncc1F` belongs 1.03%; to `CC(=O)N[C@@H](CCC(N)=O)C(=O)O`, -0.249%.
As to `CC1CCN(CCCC(=O)c2ccc(F)cc2)CC1`, the “activity change, negative = inhibition” value is -10.8%.
To `Cc1ncc(CSSCc2cnc(C)c(O)c2CO)c(CO)c1O` belongs 4.67%; to `N#CCc1ccccc1[N+](=O)[O-]`, 3.67%.
To `Cn1ccc2cc3c(cc21)CCN3C(=O)Nc1cccnc1` belongs -26.9% [at 29.1 µM]; to `Cc1ccc(Nc2ccc(O)c3c2C(=O)c2ccccc2C3=O)cc1`, -8.37%.
